GLP1R ag = GLP-1 receptor (human) agonism; P43220; HEK293 GLP-1R CRE-luciferase, luminescence, 4-6 h; cells express a hypersensitive GLP-1R form; Potency, µM (top dose mostly 45.6 µM), actives largely listed as activators; actives 0.007% (n = 380,000); AID 624172
Target sequence (P43220 whole entry, looked up): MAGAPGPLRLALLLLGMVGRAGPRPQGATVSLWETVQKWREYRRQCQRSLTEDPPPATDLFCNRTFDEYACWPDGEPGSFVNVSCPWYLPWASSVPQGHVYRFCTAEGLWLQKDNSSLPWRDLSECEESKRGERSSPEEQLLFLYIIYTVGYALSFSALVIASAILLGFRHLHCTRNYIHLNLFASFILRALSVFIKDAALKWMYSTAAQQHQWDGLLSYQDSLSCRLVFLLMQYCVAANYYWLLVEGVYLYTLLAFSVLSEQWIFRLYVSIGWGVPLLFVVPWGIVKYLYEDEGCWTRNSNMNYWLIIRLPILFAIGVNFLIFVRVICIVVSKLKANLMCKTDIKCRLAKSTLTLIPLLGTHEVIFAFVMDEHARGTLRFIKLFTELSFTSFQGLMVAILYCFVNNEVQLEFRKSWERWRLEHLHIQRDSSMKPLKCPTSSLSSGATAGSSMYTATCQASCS
Mito fusion act = mitochondrial division inhibition or fusion activation; AID 485298; actives 0.23% (n = 320,000); Potency, µM (series often up to 46.1 µM), actives largely listed as activators; S. cerevisiae fusion-defective mutant growth rescue, CellTiterGlo 48 h; further: nearly all actives have a fitted effect of over 45% in size
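Read-out: ATP-based luminescence (CellTiterGlo, 10 min ambient) reporting growth of fusion-defective ts yeast after 48 hours at 37C on glycerol/ethanol YPEG medium in the presence of compound.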
GLP-1R inv ag = GLP-1 receptor (human) inverse agonism | HEK293 GLP-1R CRE-luciferase, luminescence, 24 h; GLP-1R form is constitutively active | Potency, µM (highest dose often 38.3 µM), most hits filed as inhibitors | actives 1.6% (n = 410,000); further: nearly all actives have a fitted effect of over 55% in size
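Inverse agonists were sought by their lowering of basal cAMP reporter luciferase output in HEK293 cells stably carrying constitutively active human GLP-1R, after 24 h compound treatment.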
HEK293 tox = cytotoxicity in counter-screen for GLP-1R inverse agonists | actives 0.13% (n = 410,000) | Potency, µM (series often up to 38.3 µM), most hits filed as inhibitors | HEK293 cAMP-luciferase reporter cells, luminescence, 24 h;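 further: loss of luciferase light is scored as toxicity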
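To flag toxic compounds, the library was rerun on cells for 24 hr at 37 deg C and 5% CO2. Viability-linked luminescence was captured 12 min after adding luciferase detection reagent.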
BRCA1 expr act = activators of BRCA1 expression. Potency, µM (titrated, usually from 46.1 µM), hits mostly activators. MCF7-BRCA1-FFLuc reporter, luminescence, 48 h; response scale: scaled: vehicle 0%, 10 µM genistein 100%. actives 1.1% (n = 380,000); further: nearly all actives have a fitted effect of over 80% in size
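Cells: MCF7-BRCA1-FFLuc, 2000/well. Exposure: 48 h, 37 °C, 5% CO2. Read: luminescence, 15 min post-substrate. Controls: genistein 10 microM (maximal activation), DMSO (neutral).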
A number is an active result; - = inactive; ? = inconclusive; . = no result given; [ ] = remark or other dose. This is a sample that favours compounds with a hit; in the whole collection about 2.8% have one here. The call rests on the fitted dose curve; in most records, active means well fitted curve in the direction sought with a large enough effect; inconclusive means small, poorly fitted or top-dose-only effect, or another doubt; inactive means no such curve, though single readings can be large; an effect the other way counts as inactive or inconclusive.

SMILES | GLP1R ag | Mito fusion act | GLP-1R inv ag | HEK293 tox | BRCA1 expr act
Cc1cccc(NC(=O)c2ccc3c(c2)OCCO3)c1 | - | - | 11.2µM | - | ?
Clc1ccc(N/N=C/c2ccncc2)cc1Cl | - | ? | ? | - | 7.08µM
O=C(c1ccc(Br)cc1)c1cc([N+](=O)[O-])ccc1N1CCOCC1 | - | - | 1.4µM | ? | -
Cn1ccs/c1=N\C(=O)Nc1cccc(Cl)c1 | - | - | - | - | 3.55µM
CC(=O)NCCc1nc2cc(NC(=O)c3ccc([N+](=O)[O-])cc3)ccc2n1C | - | - | - | - | 6.31µM
CN(c1ncc(C(F)(F)F)cc1Cl)N1C(=O)c2cccc(N)c2C1=O | - | - | 3.16µM | - | -
COc1ccc(C(CCN2CCOCC2)c2c(O)cc(OC)cc2OC)cc1 (configuration not stated) | - | - | - | - | -
OC(c1ccccc1)C(NCCNCc1ccccc1)c1ccccc1 (configuration not stated) | - | . | 7.9µM | - | -
COc1ccc2sc(N(CCCN(C)C)C(=O)c3ccc(C(=O)c4ccccc4)cc3)nc2c1 | - | - | 7.08µM | ? | -
COc1cc(/C=N/OCC(=O)Nc2ccc(OC(F)F)cc2)ccc1OCc1ccccc1 | - | - | ? | - | -
Oc1ccccc1-c1nc(-c2cccs2)c(-c2cccs2)[nH]1 | . | . | ? | - | .
COC(=O)c1ccc(C23CC4(C2)[C@H](CN(C)[C@@H]4c2ccccc2)C3c2ccc(C(F)(F)F)cc2)cc1 (some centres not stated) | - | - | 10µM | - | -
CCOc1ccc(/C=C/C(=O)c2ccccc2)cc1 | - | - | - | - | 12.6µM
Cc1ccc(C=Nc2ccc(N(C)C)cc2)o1 | - | - | - | - | -
COc1ccccc1NC(=O)C1CCCN(c2ncnc3c2nc2n3CCCCC2)C1 (configuration not stated) | - | - | ? | - | -
O=C(Nc1ccc2ccccc2c1)C(C1CC1)n1c(=O)c(-c2cc3ccccc3[nH]2)nc2ccccc21 (configuration not stated) | . | . | 5µM | - | .
COc1ccc(CN2CCN(CCCCOc3ccc(Cl)cc3)CC2)c(OC)c1OC | - | - | 7.9µM | - | -
O=C(O)CCC(=O)NNC(=O)CCC(=O)Nc1ccccc1 | - | - | - | - | -
CCN1CCN(Cc2ccc(NC(=O)c3ccc(C)c(NC(=O)c4c[nH]c5cc(C(F)(F)F)ccc5c4=O)c3)cc2C(F)(F)F)CC1 | - | - | 10µM | ? | -
O=C(NCCC1=CCCCC1)C1CCCN(S(=O)(=O)c2cccc3cccnc23)C1 (configuration not stated) | - | - | 7.9µM | ? | -
CCn1nc(C(=O)OCC(=O)Nc2nc(-c3ccc(OC)cc3)cs2)c2ccccc2c1=O | - | - | - | - | 6.3µM
CC(=O)c1cc(-c2ccccc2)n(CCC(=O)NCCc2ccccc2)c1C | . | . | - | - | .
COc1ccc2c(c1)C(=O)N1[C@H]3c4cc(OC)ccc4OC[C@@H]3[C@H](c3ccccc3)[C@]1(C)C(=O)N2 | - | - | ? | - | -
O=C(CC(=O)c1ccccc1)Nc1cccc([N+](=O)[O-])c1 | - | . | - | - | ?
O=C(OCc1cccc(C(F)(F)F)c1)c1cc([N+](=O)[O-])ccc1N1CCOCC1 | - | - | 10µM | - | -
N#CCCCC#Cc1ccc2c(c1)COc1c3ccccc3nn1-2 | - | - | 2.5µM | - | -
Oc1c(CN2CCOCC2)cc(CN2CCOCC2)c(O)c1O | - | . | - | - | -
CCc1ccc2oc(-c3cc(NC(=O)COc4ccc(C)cc4)ccc3O)nc2c1 | . | . | . | . | -
CCOc1ccc2nc(SCC(=O)N(C)C3CCS(=O)(=O)C3)[nH]c2c1 (configuration not stated) | - | - | - | - | -
Cn1c(CN2CCCC2)nc2cc(NC(=O)Nc3ccccc3)ccc21 | - | - | - | - | 11.2µM

Screens deposited in PubChem by National Center for Advancing Translational Sciences (NCATS).
